In PubChem BioAssay one finds growth inhibition and inhibition data, which are given here for 36 compounds.

Structures are written as SMILES. Values without a mark were called inactive. The source made the active and inactive calls.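 Rule for the calls, unless noted: active = inhibition above 50%; inactive = the rest.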

A short description of one assay: antimalarial activity against Dd2 strain (AID 2302;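 active = growth inhibition above 50% at the single 2 µM test dose, taken to imply half-maximal potency below 2 µM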;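 note: 0% = DMSO untreated growth and 100% = chloroquine plus artemisinin killed control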). As to conditions: P. falciparum Dd2 in RBCs, LDH growth readout, 72 h; at 2 µM; stronger effect = higher value.
As for `CCCc1cc(C)ccc1OCCCON1C(NC(=O)OCC)=NC(NC(=O)OCC)=NC1(C)C`, the growth inhibition is 97% (active).
For the compound `O=C(c1ccc(F)c(F)c1)N1CCOC(CCN2CCC(c3ccccc3)CC2)(c2ccc(Cl)c(Cl)c2)C1` (stereo unspecified), the growth inhibition was 75% (active).
For the compound `CC(=O)N(C)/N=C/[C@H](CCc1ccccc1)NC(=O)[C@H](CC(C)C)NC(=O)c1cccc(OCCN2CCOCC2)c1`, the growth inhibition was 65% (active).

A short description of another assay: HepG2 cytotoxicity, primary screen, cytotoxicity control for P. falciparum antimalarial project, cell-based, ATP luminescence (AID 2303).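 Note: 0% = DMSO wells and 100% = digitonin-killed cells.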 The settings on record: HepG2 viability, 24-48 h, at 10 µM, stronger effect = higher value.
As for `c1ccc(CN2CCC(Nc3ccc(-c4cn[nH]c4-c4ccccn4)nc3)CC2)cc1`, the inhibition was 1%.
The same measure, in the same setting: the value for `CN1CCN(c2cc3c(cc2Cl)CCN3C(=O)Cc2ccc(NC(=O)Nc3cccc4ccccc34)cc2)CC1` was 12%; that for `O=C(CCC1CCCCC1=O)c1ccccc1` (stereo unspecified) was 0%.
Same read-out and setting: the value for `CCOc1c(C)cc(C(F)(F)F)cc1CNCCCNc1cc(=O)c2ccccc2[nH]1` was -1%; that for `CCc1cn2c3c(cc(C(=O)N[C@@H](Cc4ccccc4)[C@H](O)CNC4CCCC4)cc13)N(C)S(=O)(=O)CC2` was 6%.
Same read-out and setting: the value for `COc1ccc(NC(=O)[C@H](CC(C)C)Nc2cc(C)nc(NCCc3ccc(F)cc3)n2)cc1` was 1%.
As for `CN(C)CCN(C)Cc1ccc(-c2ccc(NC(=O)c3ccc(Cl)cc3)cc2)cc1`, the inhibition is 51% (active).
The same measure, in the same setting: the value for `Cc1cc(-c2cc3nc4c(c(=O)n3[nH]2)CCCC4)c(C)o1` was 4%; that for `CC(C)NCC(=O)Nc1cccc(C(=O)Nc2cccc(C(F)(F)F)c2)c1` was 6%; that for `Cn1c(NC(=O)C2CCC(CNC(=O)c3ccc(O)c(-c4ccc(Cl)c(Cl)c4)c3)CC2)nc2ccccc21` (stereo unspecified) was 40%.
The same measure, in the same setting: to `O=C(Nc1ccc(OC2CCN(Cc3ccsc3)C2)c(Cl)c1)c1ccco1` (stereo unspecified) belongs -6%.
Regarding `O=c1[nH]c2c(c(O)c1[N+](=O)[O-])CCC2`, the inhibition was 9%.
Still for that read-out and setting: the value for `COc1cc(OC)c2c(C)cc(NCCCn3ccnc3)nc2c1` was 6%; that for `CN1CCCN(Cc2cccc(-c3cccc(NC(=O)c4cccc(C#N)c4)c3)c2)CC1` was 18%.
Same read-out and setting: the value for `O=C(NCCSCc1c(F)cccc1Cl)c1cnc2c(c1)nc(-c1cnc(-c3ccccc3)[nH]1)n2CCc1cnc[nH]1` was 10%; that for `O=C(Nc1ccc(Cl)cc1)Nc1ccc(-c2csc(-c3nc4ccccc4[nH]3)c2)cc1` was 59% (active); that for `CCOC(=O)C(C(C)=O)C(c1ccccc1)C(C(C)=O)C(=O)OCC` (stereo unspecified) was 6%.
On the same count and under the same terms, the value for `CN(C)CCCn1c(C(=O)OC(c2ccccc2)c2ccccc2)cc2cc(OCc3ccccc3)ccc21` was 12%.
As to `Cc1noc(C)c1-c1cccc(CNCc2cccc(-c3cccc(-c4nc5ccc(F)cc5[nH]4)c3)c2)c1`, the inhibition was 18%.
For `CCOc1cc(C(=O)NCCc2ccc(Cl)c(Cl)c2)ccc1-c1nc2ccc(Cl)cc2[nH]1`, the inhibition was 9%.
On the same count and under the same terms, to `c1cc(CNCCc2ccncc2)cc(-c2csc(-c3nc4ccccc4[nH]3)c2)c1` belongs 16%; to `CN(C)c1ccc(-c2csc(C(=O)NCC3CCN(Cc4cccc(C(F)(F)F)c4)C3)c2)cc1` (stereo unspecified), 15%.
As for `CC(C)c1ccc(CN2CCC(NC(=O)c3ccc(-c4cccc(F)c4)s3)CC2)cc1`, the inhibition is 47%.
Same read-out and setting: to `O=C(Cn1c(SCc2cccc(F)c2F)cc(=O)c2ccccc21)N(CCc1cnc[nH]1)Cc1ccc(-c2ccc(C(F)(F)F)cc2)cc1` belongs 18%; to `CCOC(=O)c1c(CCc2ccc(C(F)(F)F)cc2)nc2c(c1-c1ccc(C(=O)N[C@@H](C)c3ccncc3)cc1)C(=O)N1CCC[C@@H]21`, -3%.
Still for that read-out and setting: the value for `CCCCCn1c(Sc2ccc(C#N)c([N+](=O)[O-])c2)nnc1-c1ccc(OC)cc1` was 8%; that for `c1cc(C2=N[C@H]3CCCC[C@@H]3N2)ccc1OCCCOc1ccc(C2=N[C@@H]3CCCC[C@H]3N2)cc1` was -7%; that for `O=C(/C=C/c1ccc(Cl)cc1)NCCCCCN1CCN(C(=O)Nc2ccc(Cl)c(C(F)(F)F)c2)CC1` was 18%.
On the same count and under the same terms, the value for `COC(=O)c1cccc(NC(=O)NC2CCN(c3ccnc(Nc4ccc(OC)cc4)n3)C2)c1` (stereo unspecified) was 1%; that for `O=C(NC1CCN(Cc2cccc(C(F)(F)F)c2)CC1)c1ccc(-c2cccc(Cl)c2)s1` was 26%.
In the case of `CN(C)CCNCc1ccc(-c2cccc(-c3nc4ccccc4[nH]3)c2)cc1`, the inhibition was 31%.
Still for that read-out and setting: to `Cc1cc(NN=Cc2ccccn2)c2cc(F)ccc2n1` belongs 9%; to `O=C(/C=C/c1ccc(Cl)c(Cl)c1)NCCCCCN1CC[C@H](NC(=O)Nc2ccc(Oc3ccccc3)cc2)C1`, 47%.

In general, inhibition refers to the relative decrease from the control value, in per cent.
